The structures appear in SMILES notation. This is part of a sample that, as a whole, favours compounds with a hit. Of some 83,000 tested, about 20% had one in any assay.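 Single-concentration screen, 48 h exposure, 96-well plates. Endpoint: percent growth. Below 10 = active.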 Unmarked numbers belong to inactive results. Calls of active or inactive are those of the source.

We go through 8 compounds from PubChem BioAssay (NCI).

Among the test systems are SK-MEL-2 melanoma; EKVX NSCLC; SN12C renal; UO-31 renal; TK-10 renal; ACHN renal; CAKI-1 renal; A498 renal; CCRF-CEM leukemia; MOLT-4 leukemia; SR leukemia; RPMI-8226 leukemia; OVCAR-8 ovarian; OVCAR-5 ovarian; OVCAR-4 ovarian; SK-OV-3 ovarian; IGROV1 ovarian; OVCAR-3 ovarian; HS 578T breast; NCI/ADR-RES ovarian.
What all share (assay): NCI-60 one-dose screen, 48 h (100 = growth as untreated, 0 = no growth, -100 = all killed)
Common to all, as to settings: 10 µM

Regarding `COc1ccc(/C(=N\N)C(=O)c2ccccc2)cc1` (tested in a mixture with another compound), the growth in the assay with SK-MEL-2 melanoma was 112%; in the assay on EKVX NSCLC it was 91.4%; in the assay on SN12C renal it was 88.5%; in the assay on UO-31 renal it was 81.1%; in the assay with TK-10 renal, 108%; with ACHN renal, 98.3%. The growth with CAKI-1 renal was 90.8%; in the assay on A498 renal it was 83.2%; with CCRF-CEM leukemia it was 88.2%; in the assay on MOLT-4 leukemia it was 80.4%; in the assay with SR leukemia it was 111%; in the assay on RPMI-8226 leukemia, 90%. In addition, the growth with OVCAR-8 ovarian was 103%; with OVCAR-5 ovarian it was 96.7%; in the assay on OVCAR-4 ovarian it was 95.9%; in the assay with SK-OV-3 ovarian, 97.7%; in the assay on IGROV1 ovarian, 107%; in the assay on OVCAR-3 ovarian, 102%. Moreover, the growth in the assay on HS 578T breast is 97.1%; in the assay with NCI/ADR-RES ovarian, 102%.
For `COc1cc(CNC(=O)C2CSC3(C)c4ccccc4C(=O)N23)cc(OC)c1OC` (stereo not given), the growth was 89.3% in the assay with SK-MEL-2 melanoma; 108% with EKVX NSCLC; 91.6% with SN12C renal; 90.3% with UO-31 renal; 102% in the assay with TK-10 renal; 97.4% in the assay on ACHN renal. For the same compound, the growth was 89.8% in the assay with CAKI-1 renal; 90.5% in the assay with A498 renal; 90.7% with CCRF-CEM leukemia; 81.2% in the assay on MOLT-4 leukemia; 77.4% in the assay on SR leukemia; 90.2% with RPMI-8226 leukemia. Besides, the growth was 92.4% in the assay with OVCAR-8 ovarian; 102% in the assay with OVCAR-5 ovarian; 97% with OVCAR-4 ovarian; 104% with SK-OV-3 ovarian; 112% in the assay on OVCAR-3 ovarian; 94.1% in the assay with HS 578T breast. Further, the growth with NCI/ADR-RES ovarian is 102%.
In the case of `CCN(CC)c1ccc(/C=C2\SC(=O)C(Nc3nnc(-c4cccnc4SCc4ccccc4)o3)C2=O)cc1` (stereo not given), the growth in the assay with SK-MEL-2 melanoma is 33.8%; in the assay with EKVX NSCLC, 55.8%; in the assay on SN12C renal, 61.4%; in the assay with UO-31 renal it was 53.7%; in the assay on TK-10 renal it was 44.3%; in the assay with ACHN renal, 51.2%. The growth was 41.2% in the assay with CAKI-1 renal; 9.41% (active) in the assay on A498 renal; 50.6% in the assay with CCRF-CEM leukemia; 61.9% with MOLT-4 leukemia; 11.8% in the assay on SR leukemia; 23.4% in the assay on RPMI-8226 leukemia. Besides, the growth is 24.2% in the assay on OVCAR-8 ovarian; 41.4% in the assay with OVCAR-5 ovarian; 38.6% in the assay on OVCAR-4 ovarian; 15.6% in the assay with SK-OV-3 ovarian; -13.5% (active) in the assay on OVCAR-3 ovarian; 26.6% with HS 578T breast. Besides, the growth in the assay with NCI/ADR-RES ovarian was -9.88% (active).
In the case of `O=C(N/N=C/c1ccc(Cl)cc1)c1ccc(Cc2n[nH]c(=O)c3cccnc23)cc1`, the growth with SK-MEL-2 melanoma is 108%; in the assay with EKVX NSCLC, 105%; with SN12C renal, 100%; in the assay on UO-31 renal it was 74.3%; with TK-10 renal, 107%; in the assay with ACHN renal, 102%. Moreover, the growth in the assay with CAKI-1 renal was 94.8%; with A498 renal, 131%; in the assay on CCRF-CEM leukemia it was 107%; in the assay on MOLT-4 leukemia, 98.6%; in the assay with SR leukemia it was 135%; in the assay on RPMI-8226 leukemia it was 117%. The growth in the assay with OVCAR-8 ovarian is 100%; in the assay on OVCAR-5 ovarian, 99.7%; in the assay with OVCAR-4 ovarian, 106%; in the assay with SK-OV-3 ovarian it was 103%; in the assay on IGROV1 ovarian, 102%; with OVCAR-3 ovarian it was 106%. The values for the growth in the assay with HS 578T breast and with NCI/ADR-RES ovarian were 108% and 101%, respectively.
Take `COc1ccc(C(=O)N/N=C/c2cc(C(F)(F)F)ccc2Cl)cc1`: the growth in the assay with SK-MEL-2 melanoma is 104%; with EKVX NSCLC, 75.7%; in the assay with SN12C renal, 93.6%; in the assay with UO-31 renal it was 88.9%; in the assay with TK-10 renal it was 107%; in the assay on ACHN renal it was 108%. Besides, the growth with CAKI-1 renal was 89.2%; with A498 renal it was 67%; in the assay with CCRF-CEM leukemia, 103%; in the assay on MOLT-4 leukemia, 92.5%; in the assay with SR leukemia it was 102%; in the assay on RPMI-8226 leukemia it was 121%. Further, the growth was 102% with OVCAR-8 ovarian; 95.5% in the assay on OVCAR-5 ovarian; 91.7% in the assay on OVCAR-4 ovarian; 99.8% in the assay on SK-OV-3 ovarian; 106% in the assay with IGROV1 ovarian; 108% in the assay with OVCAR-3 ovarian. Moreover, the growth in the assay on HS 578T breast is 92.6%; in the assay on NCI/ADR-RES ovarian it was 90.9%.
Turning to `CC(C1=C(CN(C(=O)Cc2cn(-c3ccccc3)nc2-c2ccc(Cl)cc2)C(C)C)Cc2ccccc21)c1ccccn1` (stereo not given), the growth in the assay on SK-MEL-2 melanoma is 53%; with EKVX NSCLC, 41%; with SN12C renal, 77%; in the assay with UO-31 renal, 27.4%; in the assay on TK-10 renal, 70.3%; in the assay with ACHN renal, 60.4%. Further, the growth with CAKI-1 renal was 40.9%; in the assay on A498 renal, 50.6%; with CCRF-CEM leukemia, 53.3%; in the assay on MOLT-4 leukemia, 29.3%; in the assay on SR leukemia it was 37.4%; in the assay with RPMI-8226 leukemia, 36.5%. Moreover, the growth in the assay with OVCAR-8 ovarian was 81.7%; with OVCAR-5 ovarian, 85%; in the assay with OVCAR-4 ovarian, 54.8%; in the assay with SK-OV-3 ovarian, 65.4%; in the assay on OVCAR-3 ovarian, 62.4%; with HS 578T breast, 80.7%. Further, the growth with NCI/ADR-RES ovarian is 61.1%.
On to `COc1ccc(C(=O)COc2cccc(/C=C3\Cc4ccccc4C3=O)c2)cc1`, for which the growth is 51.8% in the assay on SK-MEL-2 melanoma; 87.8% in the assay with EKVX NSCLC; 92.7% in the assay on SN12C renal; 12.1% in the assay with UO-31 renal; 111% in the assay with TK-10 renal; 95.8% in the assay with ACHN renal. Also, the growth is 76.4% in the assay on CAKI-1 renal; 94.7% in the assay on A498 renal; 80.8% in the assay with CCRF-CEM leukemia; 85.8% in the assay on MOLT-4 leukemia; 56.7% in the assay on SR leukemia; 57.9% with RPMI-8226 leukemia. The growth is 91.7% in the assay on OVCAR-8 ovarian; 88.5% in the assay on OVCAR-5 ovarian; 76.8% in the assay on OVCAR-4 ovarian; 95.8% in the assay with SK-OV-3 ovarian; 97.2% with OVCAR-3 ovarian; 86.9% in the assay with HS 578T breast. For the same compound, the growth with NCI/ADR-RES ovarian is 74.4%.
Turning to `Nc1c(Br)cc(Br)c2c1[nH]c(=O)c1ccccc12`, the growth is 98.6% in the assay with SK-MEL-2 melanoma; 57% in the assay on EKVX NSCLC; 80.1% in the assay with SN12C renal; 27.8% in the assay on UO-31 renal; 31.5% in the assay on TK-10 renal; 10.9% in the assay with ACHN renal. Also, the growth is 68.6% with CAKI-1 renal; 53.8% in the assay on A498 renal; 93.2% in the assay with CCRF-CEM leukemia; 80.8% in the assay on MOLT-4 leukemia; 81.1% in the assay with SR leukemia; 96.2% with RPMI-8226 leukemia. Further, the growth was 37.2% in the assay on OVCAR-8 ovarian; 72.8% in the assay with OVCAR-5 ovarian; 16.1% in the assay on SK-OV-3 ovarian; 58.4% in the assay on IGROV1 ovarian; 68.7% in the assay on OVCAR-3 ovarian; 30.5% in the assay on HS 578T breast. The growth with NCI/ADR-RES ovarian was 44.3%.
